# Screening results as filed in PubChem BioAssay.
# This excerpt belongs to a sample that is enriched for hits.
# Cav32 inh = Cav3.2 calcium influx blockers – cell-based, Fluo-4 calcium fluorescence, FDSS, MLSMR library, primary screen. Voltage-dependent T-type calcium channel subunit alpha-1H (Homo sapiens), O95180. 100,000 compounds, 4% hits. B-score at 10 µM. Cav3.2-expressing cells; active compounds read low;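 active = single-dose well whose peak fluorescence ratio is a statistical outlier from its plate by either plate-standardised score or position-corrected B-score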
# Mac1 fbg enh = enhancers of CD11b/CD18 adhesion to fibrinogen, primary screen, K562 cells, luminescence. ATPlite luminescence. Integrin beta-2 (Homo sapiens) + Integrin alpha-M (Homo sapiens), P05107+P11215. 93,000 compounds, 0.07% hits. activation, % at 10 µM;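 active = 10 µM primary screen giving 50% or more activity, confirmed by 40% or more on retest at that dose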
# Mac1 fbg inh = inhibitors of CD11b/CD18 adhesion to fibrinogen, primary screen, K562 cells, luminescence. Integrin beta-2 (Homo sapiens) + Integrin alpha-M (Homo sapiens), P05107+P11215. ATPlite luminescence; Mn2+ added to activate the integrin. inhibition, % at 10 µM. 93,000 compounds, 0.54% hits;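 active = primary inhibition of 50% or more at 10 µM, then 40% or more on retest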
# E coli WT exp = growth inhibitors of wild-type E. coli, primary screen, strain BW25113, expanded library, OD600; OD600 absorbance; growth inhibition, % at 100 µM; 98,000 compounds, 0.15% hits; AID 710, 2007;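 active = growth inhibition above about 50% at one test dose, limit read from the data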;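 note: growth measured after 20 h incubation at 37 °C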
# Hits are given with their value; - = inactive; . = no result given.
SMILES,Cav32 inh,Mac1 fbg enh,Mac1 fbg inh,E coli WT exp
O=C1CN=C(c2ccc(Br)cc2)c2oc3ccccc3c2N1,-,-,-,-
CCCCn1c(=O)c(C(=O)Nc2nc3ccccc3[nH]2)c(O)c2ccccc21,.,-,-,.
Cc1cc(Oc2ccc(C(F)(F)F)cc2[N+](=O)[O-])c2c3c(c(=O)oc2c1)CCCC3,.,-,-,.
COC(=O)C1=C(c2cc3ccccc3s2)C[C@@H]2CC[C@H]1N2C(=O)NCc1ccco1,-,.,.,.
CN(C)P(=O)(C(Cl)=C(N1CCCCC1)N1CCCCC1)N(C)C,-,-,-,-
CCCCn1c(=O)c(C(=O)Nc2cnccn2)c(O)c2ccccc21,-2.6,-,-,-
Cc1ccc(S(=O)(=O)N[C@@H](CCCCN)C(=O)CCl)cc1,-,.,.,.
CN[C@@H]1C[C@@H](c2ccc(Cl)c(Cl)c2)c2ccccc21,-,.,.,.
OC(COCc1ccc(Cl)cc1)CN1CC=C(c2ccccc2)CC1 (centres undefined),-6.6,-,-,-
O=C(c1ccccc1F)c1cn(Cc2ccccc2)c2ccccc12,-3.6,-,-,-
Cc1c(/C=N/O)c2ccccc2n1C,-,.,.,.
CCn1nc(-c2cccs2)nc2c(=O)n(C)c(=O)nc1-2,.,-,63,-
CC(C)C(=O)c1cn(Cc2ccccc2C#N)c2ccccc12,-5.6,-,-,-
COC(=O)C1=C(c2cc3ccccc3s2)C[C@@H]2CC[C@H]1N2C(=O)N1CCCC1,-,.,.,.
CC(C)CCP(=O)(O)c1ccccc1,-,-,-,-
Cc1ccccc1C1=NCC(=O)N(CC(=O)NCc2ccco2)c2sc3c(c21)CCCC3,-7.2,-,-,-
CC(C)CC(=O)NC(Oc1ccc(Cl)cc1)C(Cl)(Cl)Cl (centres undefined),-6.2,.,.,-
CCN1C[C@@]2(COC)C3[C@@H](OC)[C@H]4[C@@H]1[C@@]3(C1C[C@H]3[C@H](OC(C)=O)C1[C@]4(OC(C)=O)C[C@H]3OC)[C@@H](OC)C[C@H]2OC(C)=O (some centres undefined),-,.,.,.
CCOC(=O)c1c(-n2c(C)cc(/C=C3/C(=O)NC(=O)N(CC)C3=O)c2C)sc2c1CCCC2,-3.5,.,.,.
CCOC(=O)C1=C(N)OC2=C(C(=O)CCC2)C12C(=O)Nc1ccccc12 (centres undefined),-,-,-,-
O=C(Cn1ncc2c3ccccc3n(Cc3cccc(Cl)c3)c2c1=O)N1CCC2(CC1)OCCO2,-11,-,-,-
Nc1cc(Cl)c2nonc2c1[N+](=O)[O-],.,-,-,.
COC(=O)C1=C(c2ccc(S(C)(=O)=O)cc2)C[C@@H]2CC[C@H]1N2C(=O)NCCNC(C)=O,-,.,.,.
CC12CN3CN(C1)CC(c1ccccc1)(C3)C2=O,-,.,.,.
COC(=O)C1=C(c2cc3ccccc3s2)C[C@@H]2CC[C@H]1N2C(=O)NCCNC(C)=O,-,.,.,.
SMILES,Cav32 inh,Mac1 fbg enh,Mac1 fbg inh,E coli WT exp
CC(C)CCn1c(=O)c(C(=O)Nc2ccccc2S(N)(=O)=O)c(O)c2ccccc21,-5.4,-,-,-
Cc1ccc(-n2nc(C)c3c2NC(=O)CSC3c2ccc3c(c2)OCO3)cc1 (centres undefined),-8.4,-,-,-
COC(=O)C1=CO[C@@H](C)[C@@H]2CN(CCc3c[nH]c4ccccc34)CC[C@H]12,-,.,.,.
COc1cccc(OC)c1C1=NCC(=O)Nc2c1oc1ccc(Br)cc21,-4.2,-,-,-
CCOC(=O)c1c(NC(=O)C(c2ccccc2)c2ccccc2)sc2c1C1CCN2CC1,-4.1,.,.,-
CN(C)[C@@H]1C(=O)C(C(N)=O)=C(O)[C@@]2(O)C(=O)C3=C(O)c4c(O)cccc4[C@@](C)(O)[C@H]3[C@H](O)[C@@H]12,-3.7,.,.,.
CN1CC2=CC(O)CC3Oc4c(O)ccc(c4[C@]23C)C1 (some centres undefined),-,.,.,.
COc1cc([C@@H]2c3cc4c(cc3[C@@H](OC)[C@H]3COC(=O)[C@H]23)OCO4)cc(OC)c1O,-,.,.,.
CC(C)[C@H]1C(=O)O[C@H](C(C)C)C(=O)N(C)[C@@H](C(C)C)C(=O)O[C@H](C(C)C)C(=O)N(C)[C@@H](C(C)C)C(=O)O[C@H](C(C)C)C(=O)N1C,-3.9,.,.,.
CN(C)c1ccc(CN2CC=C(c3ccc(F)cc3)CC2)cc1,-,-,-,-
CCOP(=S)(OCC)SCC(=O)NC(C)(CC)C(=O)O (centres undefined),-,-,-,-
CCC(=O)c1cn(Cc2ccc(C#N)cc2)c2ccccc12,-,-,-,-
Cc1ccc(C(c2nnnn2Cc2ccccc2)N2CC=C(c3ccc(F)cc3)CC2)cc1 (centres undefined),-3.2,.,.,-
CCN1/C(=C\C=C\C2=[N+](CC)c3ccccc3C2(C)C)C(C)(C)c2ccccc21,.,-,97,55
Cn1c2ccccc2c2cnn(CC(=O)N3CCC4(CC3)OCCO4)c(=O)c21,.,-,-,-
CCOC(=O)C1=C(N)OC2=C(C(=O)CCC2)C12C(=O)N1c3c(ccc(C)c32)C(C)=CC1(C)C (centres undefined),-8.3,.,.,-
COc1cc2c(cc1OC)C13CCN4CC5=CCOC6CC(=O)N2C1C6C5CC43 (centres undefined) (tested in a mixture with another compound),-,.,.,.
COC(=O)CC(=O)c1ccc2c(c1)OCO2,-,.,.,.
O=P(Nc1ccccc1Cl)(c1ccccc1)c1nc2c(s1)CCCC2 (centres undefined),-5.9,.,.,-
O=C1NC(=O)[C@]2(Cc3ccccc3N3CCN(c4ccccc4)CC32)C(=O)N1c1ccccc1 (some centres undefined),-4.5,-,-,-
